In the library only some 2.4% were active in any assay of this set; here they are far more common.
PABP polyA inh = PABP-poly(A) binding inhibition; 290,000 compounds, 1% hits; PABP-poly(A) RNA binding, fluorescence polarization; calls only at 35 µM;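 note: calls also rest on retests at 20 µM and on dose response follow-up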
Target sequence (P11940 whole entry, looked up): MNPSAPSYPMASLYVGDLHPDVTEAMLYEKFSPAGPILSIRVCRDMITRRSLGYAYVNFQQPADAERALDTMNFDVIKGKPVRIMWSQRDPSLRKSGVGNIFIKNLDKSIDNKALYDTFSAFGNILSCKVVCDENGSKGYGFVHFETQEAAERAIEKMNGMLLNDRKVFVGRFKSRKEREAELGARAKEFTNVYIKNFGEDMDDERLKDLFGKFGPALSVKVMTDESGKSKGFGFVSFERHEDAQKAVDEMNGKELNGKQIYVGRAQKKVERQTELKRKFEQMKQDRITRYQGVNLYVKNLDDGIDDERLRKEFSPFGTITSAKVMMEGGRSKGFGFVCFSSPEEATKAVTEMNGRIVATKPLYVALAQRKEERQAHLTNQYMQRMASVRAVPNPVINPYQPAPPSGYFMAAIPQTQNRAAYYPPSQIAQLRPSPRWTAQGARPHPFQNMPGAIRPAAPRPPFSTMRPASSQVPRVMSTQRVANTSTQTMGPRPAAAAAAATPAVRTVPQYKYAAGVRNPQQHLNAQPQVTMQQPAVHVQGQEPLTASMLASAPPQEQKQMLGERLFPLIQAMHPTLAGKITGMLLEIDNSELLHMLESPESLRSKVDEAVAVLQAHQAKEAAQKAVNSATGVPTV
PABP1 MLLE inh = blocks PAM2 peptide binding to the PABP1 MLLE domain; GST-MLLE / FITC-PAM2 fluorescence polarization; 360,000 compounds, 0.36% hits; inhibition, % at 20 µM; in the data active = inhibition above about 35%, passing the limit was not always enough
eIF4H FP inh = inhibitors of RNA binding by human eIF4H | Q15056 | eIF4H fluorescence polarization binding assay | inhibition, % at 35 µM | 290,000 compounds, 0.94% hits | AID 2012;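 note: calls also rest on retests at 20 µM and on dose response follow-up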
HMGR II inh = E. faecalis class II HMG-CoA reductase inhibition; purified E. faecalis HMGR, NADPH absorbance 340 nm kinetic; inhibition, % at 10 µM; 190,000 compounds, 0.41% hits; AID 1066;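 active = inhibition above a set limit, the median over all tested compounds plus 3 SD, cut at about 9.5% in these data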;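 note: enzyme runs in reverse so mevalonate oxidation gives rising NADPH absorbance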
PHOSPHO1 inh = inhibitors of human PHOSPHO1 phosphatase | recombinant PHOSPHO1, absorbance phosphatase assay | 290,000 compounds, 1.1% hits | Q8TCT1 | inhibition, % at 13.3 µM; in the data active = inhibition above about 60%
Each line names hits and unclear results; the compound was inactive in the other large screens; ! = a repeat was not active. Unless noted, the rule behind the calls is not given here.

CCCCCCC(=O)N(O)C1CC(=O)N(c2ccc(Cl)cc2)C1=O (stereo not given)	none (no result: HMGR II inh)
COc1ccccc1Nc1nc(-c2sc(NC(=O)c3cccc(Cl)c3)nc2C)cs1	none (no result: PABP1 MLLE inh)
O=C(NCC(=O)N(c1ccccc1)C(C(=O)NC1CCCCC1)c1cccnc1)c1cccs1 (stereo not given)	PHOSPHO1 inh 63
O=C(O)C(CCCCNS(=O)(=O)c1ccc(F)cc1)NS(=O)(=O)c1ccc(F)cc1 (stereo not given)	PABP polyA inh active!, eIF4H FP inh 96! (no result: HMGR II inh)
Cc1csc(NC(=O)CSc2sc3c(O)cc(=O)[nH]c3c2C#N)n1	PABP polyA inh active, eIF4H FP inh 64 (no result: HMGR II inh)
COc1ccc(Cl)cc1-n1c(N)c(C(N)=O)sc1=S	PHOSPHO1 inh 100
CSc1nc2nc3c(cn2n1)C(=O)CC(c1ccccc1)C3 (stereo not given)	PABP polyA inh active, eIF4H FP inh 48
O=C1C=CC(=O)c2c(O)c(N3CCN(CCOCCO)CC3)c(Br)c(O)c21	PABP1 MLLE inh 93.9 (no result: PABP polyA inh, eIF4H FP inh, HMGR II inh, PHOSPHO1 inh)
Nc1nnc2cc(Br)ccc2n1	PABP1 MLLE inh 75 (no result: PABP polyA inh, eIF4H FP inh, HMGR II inh, PHOSPHO1 inh)
O/N=C(\c1ccccc1)c1nccc2ccccc12	none (no result: HMGR II inh)
COc1ccc(NC(=O)CSc2nccn2Cc2ccco2)cc1	none (no result: HMGR II inh)
O=C(O)c1cccc(NS(=O)(=O)c2cc(S(=O)(=O)c3ccc(Cl)cc3)ccc2Cl)c1	none (no result: HMGR II inh)
Cc1cccc(C(=O)Oc2ccc(/C=N/NC(=O)c3ccncc3)cc2)c1	none
COc1ccc(-c2csc(C(NC(C)=O)c3cccc(F)c3)n2)cc1 (stereo not given)	none (no result: PABP polyA inh, eIF4H FP inh, HMGR II inh, PHOSPHO1 inh)
CCOc1ccccc1CNC(=O)C1CCCN(c2nnc(C)c3c(C)n(-c4ccccc4)nc23)C1 (stereo not given)	none (no result: HMGR II inh)
COc1cc(C(=S)N(C)C)ccc1O	PHOSPHO1 inh 69.2
COC(=O)c1ccc(C(NC(=O)OCc2ccccc2)/C(C)=C/[C@@H](C)C(=O)NCc2ccc(-c3ccccc3)cc2)cc1 (stereo not given in full)	HMGR II inh 14
CC(NC(=O)c1ccc(OC2CCN(Cc3ccccn3)CC2)cc1)c1nccs1 (stereo not given)	none (no result: HMGR II inh)
CN(c1ccccc1)S(=O)(=O)c1cccc(NC(=O)c2cc(=O)c3ccccc3o2)c1	none
CCn1cc(CCCC(=O)NCc2ccc(OC)cc2)c2ccccc21	none (no result: HMGR II inh)
CN(CCOc1ccccc1)C(=O)c1ccc(Cl)c(S(=O)(=O)N2CCCCC2)c1	none (no result: PABP polyA inh, eIF4H FP inh, HMGR II inh, PHOSPHO1 inh)
O=C(NCC(=O)N(Cc1cccs1)C(C(=O)NC1CCCC1)c1cccnc1)c1ccco1 (stereo not given)	none
CCN1CCN(c2c(/C=C3\SC(=S)N(Cc4ccco4)C3=O)c(C)c(C#N)c(=O)n2C)CC1	PABP polyA inh active, eIF4H FP inh inconclusive (no result: HMGR II inh)
N#CCCN(C(=O)CSc1ccc2c(c1)OCCO2)c1ccccc1	PABP1 MLLE inh 41
COc1ccc(NC(C)=O)cc1NC(=O)c1ccc2ccccc2c1	none
Cc1ccsc1CN(C)Cc1nc(C2CC2)no1	none
COC(=O)c1nc(-c2ccccc2)nc(-c2ccccc2)c1C(=O)OC	none (no result: PABP polyA inh, eIF4H FP inh, HMGR II inh, PHOSPHO1 inh)
O=C(O)COc1ccccc1C(Nc1ccccn1)c1cc(Cl)c2cccnc2c1O (stereo not given)	PABP polyA inh active, eIF4H FP inh 54
CCc1c(C)sc(NC(=O)CC#N)c1C#N	PABP polyA inh active, eIF4H FP inh 74
CCCS(=O)(=O)NC(=O)C1(C)CCCN(C(=O)c2ccccc2F)C1 (stereo not given)	none (no result: PABP polyA inh, eIF4H FP inh, HMGR II inh, PHOSPHO1 inh)
Cc1cc(C)n(Cc2n[nH]c(=S)n2Cc2ccccc2)n1	PHOSPHO1 inh 90
COC(=O)[C@H](Cc1c[nH]c2ccccc12)NC(=O)NCc1ccc(OC)cc1	none (no result: HMGR II inh)
CC1(OC(=O)CCc2ccccc2)C(=O)C=C2C=C(c3ccc(C#N)cc3)N(C3CCCCC3)C=C2C1=O (stereo not given)	PABP polyA inh active (no result: HMGR II inh)
Cc1ccccc1-n1cnc2c(sc3nc(N4CCOCC4)c4c(c32)CCCC4)c1=O	none (no result: HMGR II inh)
Cc1ccc(-n2c(SCC(=O)N/N=C/c3c(C)nn(-c4ccccc4)c3C)nc3ccccc3c2=O)cc1	PABP1 MLLE inh 38
CC(C)(C)c1ccc(C(=O)NCC(=O)OCC(=O)Nc2nc(-c3ccc(F)cc3)cs2)cc1	PHOSPHO1 inh 62
OCC1CCCN(C(=S)Nc2ccc(Nc3ccccc3)cc2)C1 (stereo not given)	PABP polyA inh active, eIF4H FP inh inconclusive
Cc1cc(SCn2nnc3ccccc3c2=O)nc2ccccc12	HMGR II inh 115
Cc1cc2cc(C(c3nnnn3Cc3ccco3)N3CCc4ccccc4C3)c(=O)[nH]c2cc1C (stereo not given)	PABP polyA inh active, eIF4H FP inh 63
CC1=NN(c2ccc(N)cc2)C(=O)C1	PABP polyA inh active
Cc1[nH]n(-c2ccccc2)c(=O)c1C=NCCc1ccccc1	none

Source: PubChem (several laboratories)
